# Only some compounds are listed: those with a hit (about 3.7% of all), similar ones and a draw of the others.
# PI5P4K alpha inh = qHTS for Inhibitors of phosphatidylinositol 5-phosphate 4-kinase (PI5P4K). PI5P4Kalpha enzyme, ADP-Glo luminescence, 60 min; stronger effect = lower value. 1.2% of 330,000 active. max response, %. Phosphatidylinositol 5-phosphate 4-kinase type-2 alpha (Homo sapiens), P48426; active means max response of -50% or lower; inconclusive means between -30% and -50%; inactive means -30% or higher; further: value at the top dose of about 77 µM
#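 ADP-Glo luminescence end-point after a 60 min room-temperature kinase reaction. PI5P4Kalpha and substrate in HEPES pH 7.4 buffer with EGTA, 0.1% CHAPS and 5% DMSO; ATP at 5 microM final.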
# PLK1 PBD block = qHTS for Inhibitors of PLK1-PDB (polo-like kinase 1 - polo-box domain): Primary Screen; Serine/threonine-protein kinase PLK1 (Homo sapiens), P53350; Plk1 PBD binding of FITC phosphopeptide, fluorescence polarization; Potency, µM, usual class: inhibitors; 2.8% of 360,000 active; AID 720504, 2013; further: series mostly up to about 57 µM; nearly all actives have a fitted effect of over 65% in size
# VDR inh = Inhibitors of the vitamin D receptor (VDR): qHTS. Vitamin D3 receptor (Homo sapiens), P11473. VDR-SRC2-3 peptide fluorescence polarization, 2 h. Potency, µM, actives largely listed as inhibitors. 0.93% of 400,000 active
# Target sequence (P11473 whole entry, looked up): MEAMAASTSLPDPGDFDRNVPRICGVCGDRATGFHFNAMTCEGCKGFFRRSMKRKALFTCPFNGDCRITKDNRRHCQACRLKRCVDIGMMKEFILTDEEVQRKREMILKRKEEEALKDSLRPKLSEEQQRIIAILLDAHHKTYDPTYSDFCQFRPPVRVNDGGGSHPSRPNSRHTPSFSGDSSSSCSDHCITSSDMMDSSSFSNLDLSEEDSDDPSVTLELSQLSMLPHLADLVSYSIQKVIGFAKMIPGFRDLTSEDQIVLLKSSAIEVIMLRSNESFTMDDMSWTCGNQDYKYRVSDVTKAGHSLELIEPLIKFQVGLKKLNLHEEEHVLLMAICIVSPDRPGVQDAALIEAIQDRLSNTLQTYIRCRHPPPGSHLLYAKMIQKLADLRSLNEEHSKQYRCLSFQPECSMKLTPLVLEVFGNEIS
#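 Measured by FP: displacement of SRC2-3 coactivator peptide from VDR by library compounds, following a two-hour ambient incubation.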
# WRN inhibitor = qHTS for Inhibitors of WRN Helicase | Bifunctional 3'-5' exonuclease/ATP-dependent helicase WRN (Homo sapiens), Q14191 | WRN helicase unwinding, fluorescent forked duplex, kinetic | Potency, µM (doses to about 114 µM), actives largely listed as inhibitors | 0.46% of 360,000 active | AID 651768, 2012; further: nearly all actives have a fitted effect of over 55% in size
#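 WRN at 20 nM final preincubated with compound 15 min at room temperature; reaction started with 100 nM fluorophore/quencher forked duplex oligonucleotide and 2 mM ATP final. Unwinding followed kinetically by red fluorescence (ex 525, em 598 nm).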
# FEN1 inhibitor = qHTS Assay for the Inhibitors of Human Flap endonuclease 1 (FEN1); Potency, µM (titrated, usually from 114 µM), usual class: inhibitors; P39748; Recombinant FEN1 flap cleavage, fluorescence, 15 min; AID 588795, 2011; 0.35% of 390,000 active; further: nearly all actives have a fitted effect of over 65% in size
#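 Compounds are tested as a concentration series against 10 nM FEN1; after a 15 min room-temperature preincubation, 50 nM substrate starts cleavage, with plate reads at 0 and 15 min. Normalized responses are fitted by a Hill equation.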
# TCR activator = Activators of T cell receptors: qHTS campaign. 330,000 tested, under 10 active. AID 504894, 2011. primary human leukocytes, anti-CD3, IL-2 HTRF, 48 h. Potency, µM (doses to about 9.22 µM), actives largely listed as activators
#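 Primary human leukocytes incubated 48 hr with anti-CD3 beads plus compound, without co-stimulation. Secreted IL-2 measured by HTRF (europium cryptate/d2 anti-IL-2 pair, 320 nm excitation, 665 nm emission).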
# A number is an active result; i = inactive; ? = inconclusive; nt = not tested or not shown; [ ] = another dose, or the depositor's remark. Unless noted, the call rests on the fitted dose curve; in most records, active means well fitted curve in the direction sought with a large enough effect; inconclusive means small, poorly fitted or top-dose-only effect, or another doubt; inactive means no such curve, though single readings can be large; an effect the other way counts as inactive or inconclusive.
SMILES,PI5P4K alpha inh,PLK1 PBD block,VDR inh,WRN inhibitor,FEN1 inhibitor,TCR activator
Cc1ccccc1C(=O)NC(=S)Nc1ccc(S(=O)(=O)N(C)c2ccccc2)cc1,i,26.7µM,i,i,i,i
N=C1/C(=C/c2ccc(Br)o2)C(=O)N=C2SC(CC(=O)N3CCCC3)=NN12,?,?,i,50µM,?,i
COC(=O)c1c(NC(=O)CCc2ccc(C)o2)sc(C)c1C,i,i,?,i,i,i
CCC(C)C(N)C(=O)NC(CC(N)=O)C(=O)NC(CC(C)C)C(=O)NC(CCCCN)C(=O)NC(C)C(=O)NC(CC(C)C)C(=O)NC(C)C(=O)NC(C)C(=O)NC(CC(C)C)C(=O)NC(C)C(=O)NC(CCCCN)C(=O)NC(CCCCN)C(=O)NC(C(=O)NC(CC(C)C)C(N)=O)C(C)CC (centres undefined),nt,nt,i,nt,nt,nt
Cc1cc(SCC(=O)N(CC(C)C)c2c(N)n(CC(C)C)c(=O)[nH]c2=O)nc2ccccc12,i,13µM,?,i,i,i
O=C(O)c1ccc(N2CC3CC(C2)c2cccc(=O)n2C3)c(NC(=S)Nc2ccc(Cl)cc2Cl)c1 (centres undefined),i,12µM,?,i,i,i
O=C(CC1C(=O)NCCN1Cc1cccc(F)c1)NCCCOc1cccnc1 (centres undefined),i,24µM,i,i,i,i
CCn1nc(NS(=O)(=O)c2ccccc2)c2cc3ccccc3nc21,i,27µM,?,i,i,i
COc1cc(/C=C/c2cncc(/C=C/c3cc(OC)c(OC)c(OC)c3)c2)cc(OC)c1OC,nt,nt,nt,nt,i,nt
COc1ccc(C2=Nn3c(nc4sc(C(=O)Nc5cccc(C)c5)c(C)c4c3=O)SC2)cc1,nt,nt,i,nt,i,nt
COc1ccc(C2C(C(=O)Nc3cc(C)on3)c3ccccc3C(=O)N2C)cc1 (centres undefined),i,24µM,i,i,i,nt
COc1ccc2nc(N(Cc3cccnc3)C(=O)CCc3ccccc3)sc2c1,nt,nt,i,nt,i,nt
Cc1cc(NCc2ccccc2Cl)n2cnnc2n1,nt,nt,i,nt,i,nt
CCOC(=O)c1c(N2C(=O)Nc3ccccc3N2O)n[nH]c1-c1cccc(OC)c1,-52,i,i,i,i,i
Cc1[nH]n(-c2ccccc2)c(=O)c1CCO,i,i,i,i,i,i
CCOC(=O)c1c(N2C(=O)C=CC2=O)sc(C)c1C,nt,5.3µM,i,i,i,nt
COc1cccc(/C=c2/[nH]c(=O)/c(=C\c3cccc(OC)c3OC)[nH]c2=O)c1OC,nt,nt,nt,nt,i,nt
O=C(CSc1nc(N2CCCCC2)nc(N2CCCCC2)n1)c1ccccc1,i,30µM,i,i,i,i
CCOC(=O)c1c(NC(=S)NC(=O)c2ccc(Cn3cc(Cl)cn3)o2)sc2c1CCCCC2,i,i,i,i,i,i
O=C(O)CSCCc1ccccn1,i,30µM,i,i,i,i
CN(C)c1ccc(C(=S)NCc2ccco2)cc1,i,19µM,?,i,i,i
CCOC(=O)c1c(N)sc2c1CCC1C(=O)N(C3CCCCC3)C(=O)C21 (centres undefined),i,18.9µM,i,i,i,i
S=c1[nH]nc(Nc2cccc(Cl)c2)s1,-55,i,i,i,i,i
CN(C)c1ccc(NC(N)=S)cc1,i,i,i,i,i,i
O=C(NNC(=O)c1ccccc1[N+](=O)[O-])c1ccccc1[N+](=O)[O-],i,26.7µM,i,i,i,i
SMILES,PI5P4K alpha inh,PLK1 PBD block,VDR inh,WRN inhibitor,FEN1 inhibitor,TCR activator
CC1(C)c2ssc(=S)c2-c2ccccc2N1C(=O)c1ccco1,i,15µM,?,i,i,nt
CCN(C(=O)c1cn(-c2ccc(OC)cc2)c(=O)c2ccccc12)c1cccc(Cl)c1,nt,nt,i,nt,i,nt
COc1ccc(C2C3C=CCC(c4cccc(-c5ccc(N(C)C)cc5)c4)C3C(=O)N2Cc2ccccc2)cc1Cl (centres undefined),nt,nt,i,nt,i,nt
COc1cccc(Oc2cn[nH]c2-c2ccc(OCC(=O)NN)cc2O)c1,i,38µM,i,i,i,i
COc1cc(CNC(=O)c2cnc3c(-c4cccc(C)c4)c(C)nn3c2C)cc(OC)c1OC,nt,nt,i,nt,i,nt
COCC1=Cc2cc3c(cc2C(C(C(=O)OC)C(=O)OC)N1C(=O)OC)OCO3 (centres undefined),nt,nt,i,nt,nt,nt
CCc1ccc(-c2nc(CS(=O)CC(=O)NC3CCCCCC3)c(C)o2)cc1 (centres undefined),i,30µM,i,i,i,i
O=C(O)C(O)c1ccco1 (centres undefined),-60,27µM,i,50µM,?,i
c1cncc(-c2nc(NCc3cccs3)c3ccccc3n2)c1,i,i,i,i,i,i
CCOC(=O)C1CCCN(C(=S)Nc2ccc(Nc3ccccc3)cc2)C1 (centres undefined),i,21.2µM,i,i,i,i
COc1ccc(OC)c(NC(=O)C2CCCN(S(=O)(=O)c3ccc4[nH]c(=O)ccc4c3)C2)c1 (centres undefined),nt,nt,i,nt,i,nt
CC(C)(C)c1ccc(C(=O)C[n+]2cc(Br)cc(Br)c2)cc1,nt,nt,nt,nt,i,nt
COC(=O)C1=C(C)N(CCCC(=O)O)C(=O)NC1c1ccccc1OS(=O)(=O)c1ccc([N+](=O)[O-])cc1 (centres undefined),-105,i,i,i,i,i
COc1ccccc1CNc1nc(-c2cc(C)n(C)c2C)cs1,-72,?,i,i,i,i
CCNc1nc(NC(N)=S)nc(NC(C)(C)C)n1,i,27µM,i,i,i,i
CCOCC(=O)Nc1nc2ccccc2s1,i,i,i,i,i,i
N#CC1=C(N)N(c2ccc(F)cc2)C2=C(C1c1ccc(O)cc1)S(=O)(=O)CC2 (centres undefined),?,15µM,i,i,i,i
CC1CC(C)CN(C(=O)Nc2ccc(Br)cc2)C1 (centres undefined),i,30µM,i,i,i,i
COc1ccc(OC(C)C(=O)Nc2cccc(OC)c2)cc1 (centres undefined),i,i,i,i,i,i
CC1=C(C(=O)OCc2ccccc2)C(c2ccc(Cl)cc2Cl)NC(=O)N1CCCC(=O)O (centres undefined),-76.4,i,i,i,i,i
Cc1nn(C)c(C)c1/C=C1/SC(=S)NC1=O,-78,i,i,i,i,i
O=C(c1ccco1)N(Cc1ccc(Cl)cc1)Cc1ccco1,i,i,i,i,i,i
O=C(O)c1ccc(Nc2ncnc3c2cnn3Cc2ccccc2)cc1,nt,30µM,?,i,i,i
CN(C)Cc1c(O)ccc2occ(C(=O)c3ccccc3)c12,nt,i,i,i,i,i
Cc1cccc(CN2CC34CCC(CC3S2(=O)=O)O4)c1 (centres undefined),nt,nt,i,nt,i,nt
CCN(CC)CCNC(=O)Cn1ncc2c([nH]c3ccccc32)c1=O,nt,nt,i,nt,i,nt
Cc1ccc(-n2c(N)c(-c3nc4ccccc4n3C)sc2=S)cc1,nt,5.3µM,?,i,i,i
COc1cc(C=O)ccc1OCC(=O)Nc1ccccc1N1CCOCC1,i,i,i,i,i,i
Cc1oc(-c2ccc(C(=O)NCc3ccc(N(C)C)cc3)cc2)nc1COc1ccccc1,nt,nt,i,nt,i,nt

# Screening results (PubChem BioAssay)
